Experimental data published in PubChem BioAssay (NCI).
The panel holds about 79,000 compounds, 15% with a hit somewhere; the sample as a whole holds those more often. Values without a mark were called inactive. The source made the active and inactive calls. Rule as the data show it: active = growth inhibition above about 70%; inactive = the rest.

Legend:
[1] = NCI Yeast Anticancer Drug Screen. Data for the rad50 strain (AID 155);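 also: 0% = growth of vehicle-only cultures of the same strain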; details: S. cerevisiae rad50 strain growth inhibition; at 50.0 µM; stronger effect = higher value
How it was run: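 Cells are treated with compound, grown, and their growth is then scored against vehicle-only cultures of the same repair-deficient yeast strain.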

[2] = NCI Yeast Anticancer Drug Screen. Data for the mec2-1 strain (AID 157); details: S. cerevisiae mec2-1 strain, at 50.0 µM, stronger effect = higher value
How it was run: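 Compounds were applied to mec2-1 yeast cells. Their growth was then compared with that of vehicle-treated cultures to give growth inhibition.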

[3] = NCI Yeast Anticancer Drug Screen. Data for the sgs1 mgt1 strain (AID 161);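 also: 0% = growth of cultures given vehicle only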; details: S. cerevisiae sgs1 mgt1 strain, at 50.0 µM, stronger effect = higher value
How it was run: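 Percent growth inhibition was derived by comparing compound-exposed mutant yeast with vehicle-exposed cultures. The strain carries alterations in DNA damage repair.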

[4] = NCI Yeast Anticancer Drug Screen. Data for the cln2 rad14 strain (AID 165);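 also: 0% = growth equal to vehicle treated cultures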; details: S. cerevisiae cln2 rad14 strain, at 50.0 µM, stronger effect = higher value
How it was run: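 Strain: cln2 rad14 yeast, altered in cell cycle control and DNA damage repair. Read-out: growth inhibition vs vehicle.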

[5] = NCI Yeast Anticancer Drug Screen. Data for the bub3 strain (AID 167); details: S. cerevisiae bub3 mutant strain, at 50.0 µM, stronger effect = higher value
How it was run: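 Part of a panel of yeast mutants defective in DNA damage repair or cell cycle regulation. Each strain is grown with compound, and inhibition is calculated relative to solvent-treated cultures.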

[6] = NCI Yeast Anticancer Drug Screen. Data for the mlh1 rad18 strain (AID 175); details: S. cerevisiae mlh1 rad18 strain growth inhibition; at 50.0 µM; stronger effect = higher value
How it was run: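 A repair-deficient yeast strain is exposed to test compound, and growth is scored relative to vehicle-treated controls.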

Row | Structure (SMILES) | growth inhibition [1] | growth inhibition [2] | growth inhibition [3] | growth inhibition [4] | growth inhibition [5] | growth inhibition [6]
1 | N#Cc1c(-c2ccccc2)cc(-c2cccs2)c(C#N)c1N | 4.35% | 4% | 7.85% | -35.3% | 12.8% | 21.1%
2 | Cc1cccc(C(=O)NN)c1O | -1.7% | -14.7% | -6.25% | 5.7% | 23.9% | 22.2%
3 | Cc1noc2cccc(OCc3ccccc3)c12 | -32.2% | -40.5% | 5.4% | -0.6% | 17.4% | -9.2%
4 | C=CC(C)C(C)C (configuration not stated) | 3.15% | 0.4% | -7.55% | 4.3% | 8.65% | -4.8%
5 | CCC(CCCCCc1ccccc1)(C(=O)O)C(=O)O | -0.7% | 10.8% | 21.7% | -55% | -5.2% | -2.95%
6 | Cc1ccc(S(=O)(=O)N/N=C/c2ccccc2)cc1 | 5.7% | -0.5% | 3.2% | -27.6% | 8.7% | 7.35%
7 | c1cc2c(cc1CC1CO1)OCO2 (configuration not stated) | -12.2% | -11.7% | 0.85% | -18.4% | -22.5% | 15%
8 | CC(OC1CC(=O)CC2C(=O)C=CC(=O)C12)c1ccccc1 (configuration not stated) | 25.1% | 21.8% | 26.3% | 20.6% | 28.4% | 26.3%
9 | CCN(c1ccccc1)c1nsc(Cl)n1 | -3.25% | -10.8% | -15.9% | -9.4% | 8.25% | -16%
10 | C/C=C/[C@@]1(OC(=O)c2ccccc2)C[C@@H]2CCCC[C@@H]21 | 35.4% | 11.1% | 37.4% | 23.3% | 12.9% | 31.6%
11 | CCOC(=O)c1ccc(NC(=O)Nc2cc(Cl)c(OC)cc2OC)cc1 | 75% (active) | 90.7% (active) | 94% (active) | 91.8% (active) | 76.1% (active) | 85.8% (active)
12 | COC(=O)c1ccc(F)cc1 | -53.9% | -25.9% | -25.5% | -1.45% | -51.6% | -46.3%
13 | CSC(SC)[P+](c1ccccc1)(c1ccccc1)c1ccccc1 | 94.1% (active) | 93.9% (active) | 90.7% (active) | 93.5% (active) | 91.2% (active) | 93.5% (active)
14 | C/C=C/C=C\C(=O)C1c2cccc(O)c2C(=O)c2c(O)cc(C)cc21 (configuration not stated) | 40.4% | 20.9% | 12.3% | 29.6% | 37.5% | 34.1%
15 | O=C(Nc1ccsc1)c1ccccc1 | -10.8% | -8.7% | -19.3% | -58.2% | -27.4% | -3.25%
16 | Cc1nc2c(ccc3cc4ccccc4cc32)cc1N(CCO)CCO | 28.1% | -0.75% | -0.15% | 20.9% | 16.6% | 18.1%
17 | COc1cc(/C=N/n2c(C)cc(C)c(C#N)c2=O)cc(OC)c1OC | -11.9% | 12.9% | -3.4% | 9.1% | -1.05% | -25.4%
18 | CCC(=O)OCCC(C)C | 35.4% | 12.2% | 6.85% | -22.1% | 19.9% | 17.4%
19 | O=C(Cn1c2c(c3ccccc31)CCCC2)NC1CCCCC1 | 2.6% | -28.4% | 21.9% | 30.3% | 1.25% | 9.7%
20 | Cc1nc2c(N3CCCCC3)ncnc2o1 | 7.3% | -0.85% | -6.15% | -28.7% | -13.8% | 4.05%
21 | N#CCCCCN1CCCC1 | 32.2% | -8.7% | 3.4% | 12.7% | 10.1% | 9.05%

Row | Structure (SMILES) | growth inhibition [1] | growth inhibition [2] | growth inhibition [3] | growth inhibition [4] | growth inhibition [5] | growth inhibition [6]
22 | CCc1c(C)[nH]c(C2=NCCC2)c1C | -10.6% | -9.6% | -17.8% | -1.6% | -13.4% | -25.1%
23 | CC(=O)Nc1c(C)cccc1F | 2.35% | 6.45% | -3.95% | 12.1% | 3.3% | -12.4%
24 | COC(=O)/C(C#N)=C(C)/C=C/c1ccc(OC)cc1 | 22.6% | 14% | 8% | -15.6% | 18.6% | 22.2%
25 | CC(C)=Cc1cc(CCC/C(C)=C/Cc2c(O)cc(C)c(C(=O)O)c2O)co1 | -9% | -25.9% | -1.75% | -6.55% | -18.9% | -15.2%
26 | NC(CS)C(=O)NCCNCCNc1ccc(NCCNCCNC(=O)C(N)CS)c2c1C(=O)c1c(O)ccc(O)c1C2=O (configuration not stated) | -30.4% | -12.4% | 2.1% | -0.85% | -10.5% | -12.7%
27 | O=C(c1ccccc1Cl)N1CCN(c2ccccc2)CC1 | 12.9% | -3.4% | 0% | -28.5% | 9.55% | -6.85%
28 | COc1ccc(C(=O)c2ccccc2)cc1OC | 2.95% | 13.8% | -4.25% | -21.4% | -1.2% | -7.85%
29 | O=c1[nH]c(=S)[nH]c2c1CN(CCCN1CCOCC1)CN2 | 10.3% | -8.7% | -15.8% | 3.2% | -25.1% | 5.45%
30 | COC(=O)CCC(=O)CC(=O)C(=O)Nc1ccc(F)cc1 | 3.2% | 3.75% | -1.7% | -2.6% | -15.6% | 7.75%
31 | CCOC(=O)c1sc2c(c1OC(=O)c1ccccc1)c(=O)n(-c1ccccc1)c(=S)n2-c1ccccc1 | 21% | 15.9% | 30.1% | 24.9% | 29.2% | 33.7%
32 | O=C1OC2c3ccccc3CC1C2CO (configuration not stated) | 20.9% | 4.7% | 7.55% | 9.25% | 2% | -4.45%
33 | O=[N+]([O-])c1ccc(OCCCCCBr)c(Cl)c1 | -1.95% | 47.1% | 70.3% (active) | -26.7% | 66.2% | 54.7%
34 | CN1CNC(=S)NC1 | 10.2% | -7.85% | 11% | 17.6% | 20.9% | 15.2%
35 | N#CC1CCCCCCCCCCC(=O)N(CCCl)C1=O (configuration not stated) | -4.25% | -0.45% | 13.2% | 6.2% | -12.9% | -7.05%
36 | CCc1n[nH]c(=S)n1/N=C/c1ccc(-c2ccc([N+](=O)[O-])cc2)o1 | 14.6% | -17.6% | -14% | 9.85% | -14.1% | 10.3%
37 | CC(C)[Si]1(C(C)C)N([Si](C)(C)F)[Si](C(C)C)(C(C)C)N1[Si](C)(C)F | 7.7% | 6.25% | -3.05% | 21% | -4.45% | 26.2%
38 | CCOC(=O)CCc1cnc[nH]1 | -60.5% | -8.95% | -3.05% | -14.1% | -4.55% | -0.75%
39 | O.O.O=c1cc(Cl)[nH]c(=O)[nH]1.[NH2-].[NH2-].[Pt+4] | -21.9% | -18.1% | -2.4% | -47.6% | 2.65% | 35.7%
40 | COCCc1ccncc1 | -0.85% | -35.3% | -31.3% | -6.45% | -15.8% | -7.9%
41 | COc1ccc(OC(C)C(=O)O)cc1 (configuration not stated) | 13.2% | 10.5% | 3.5% | -31.5% | 13.3% | 6.25%
42 | COC(=O)CC(=O)C=P(c1ccccc1)(c1ccccc1)c1ccccc1 | -3.2% | -4.15% | -3.15% | 6.3% | -17.5% | -2.15%
